# Results as given in PubChem BioAssay (NCATS).
# Results filed as inconclusive are left out. Entries that show only a call come without a potency. Unmarked numbers belong to inactive results. Calls of active or inactive are those of the source. Calls come from the whole dose curve; as a rule, active = well fitted cell-killing curve with a large enough effect; inconclusive = small, poorly fitted or top-dose-only effect, or effect the other way; inactive = flat fitted curve, though single readings scatter.
# Tests used:
# Experiment in all cases: Primary qHTS to identify gynecologic anti-cancer compounds using libraries of approved drugs and bioactive compounds (AID 1345084); note: nearly all actives have a fitted effect of over 55% in size
# C33A = settings: Gynecologic cancer cell panel viability, ATPlite luminescence, 48 h; series mostly up to 57.5 µM
# Procedure, shortened: (§1)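 ATP-based viability (ATPlite), 1,000 cells/well, 16 h pre-incubation, 48 h compound at 37 C, 5% CO2, 15 min RT before read.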
# CAOV3 = settings: Gynecologic cancer cell panel viability, ATPlite luminescence, 48 h; series mostly up to 57.5 µM
# Procedure, shortened: as §1
# CASKI = settings: Gynecologic cancer cell panel viability, ATPlite luminescence, 48 h; series mostly up to 57.5 µM
# Procedure, shortened: as §1
# Es-2 = settings: Gynecologic cancer cell panel viability, ATPlite luminescence, 48 h; series mostly up to 57.5 µM
# Procedure, shortened: as §1
# HeLa = settings: Gynecologic cancer cell panel viability, ATPlite luminescence, 48 h; series mostly up to 57.5 µM
# Procedure, shortened: as §1
# Hek293T = settings: Gynecologic cancer cell panel viability, ATPlite luminescence, 48 h, control line for the selectivity index; series mostly up to 57.5 µM
# Procedure, shortened: as §1
# JEG-3 = settings: Gynecologic cancer cell panel viability, ATPlite luminescence, 48 h; series mostly up to 57.5 µM
# Procedure, shortened: as §1
# OV90 = settings: Gynecologic cancer cell panel viability, ATPlite luminescence, 48 h; series mostly up to 57.5 µM
# Procedure, shortened: as §1
# PA-1 = settings: Gynecologic cancer cell panel viability, ATPlite luminescence, 48 h; series mostly up to 57.5 µM
# Procedure, shortened: as §1
# SKOV3 = settings: Gynecologic cancer cell panel viability, ATPlite luminescence, 48 h; series mostly up to 57.5 µM
# Procedure, shortened: as §1
# Potency is the fitted concentration of half-maximal effect.
structure (smiles),measurement,setting,value
C=C[C@H]1[C@H](O[C@@H]2O[C@H](CO)[C@@H](O)[C@H](O)[C@H]2O)OC=C2C(=O)OCC[C@H]21,Potency,C33A,inactive
same,Potency,CAOV3,inactive
same,Potency,CASKI,inactive
same,Potency,Es-2,inactive
same,Potency,HeLa,inactive
same,Potency,Hek293T,inactive
same,Potency,JEG-3,inactive
same,Potency,OV90,inactive
same,Potency,PA-1,inactive
same,Potency,SKOV3,inactive
C/C=C(\C)C(=O)OC1C(C)OC(OC2C(C)OC(OC3CCC4(C)C(=CCC5C4CCC4(C)C(C(C)OC6OC(COC7OC(CO)C(O)C(O)C7O)C(O)C(O)C6O)CCC54O)C3)CC2OC)C(O)C1OC (centres undefined),"activity change, negative = cytotoxicity",C33A,7.57% [at 11.6 µM]
same,"activity change, negative = cytotoxicity",CAOV3,12.8% [at 11.6 µM]
same,"activity change, negative = cytotoxicity",CASKI,9.44% [at 11.6 µM]
same,"activity change, negative = cytotoxicity",Es-2,4.35% [at 11.6 µM]
same,"activity change, negative = cytotoxicity",HeLa,3.42% [at 11.6 µM]
same,"activity change, negative = cytotoxicity",Hek293T,8.11% [at 11.6 µM]
same,"activity change, negative = cytotoxicity",JEG-3,-0.0196% [at 11.6 µM]
same,"activity change, negative = cytotoxicity",OV90,-0.455% [at 11.6 µM]
same,"activity change, negative = cytotoxicity",PA-1,9.3% [at 11.6 µM]
same,"activity change, negative = cytotoxicity",SKOV3,-10% [at 11.6 µM]
CN1C(=O)c2ccccc2NC(=O)C1Cc1ccccc1 (centres undefined),Potency,C33A,inactive
same,Potency,CAOV3,inactive
same,Potency,CASKI,inactive
same,Potency,Es-2,inactive
same,Potency,HeLa,inactive
same,Potency,Hek293T,inactive
same,Potency,JEG-3,inactive
same,Potency,OV90,inactive
same,Potency,PA-1,inactive
same,Potency,SKOV3,inactive
O=C1C[C@@H]2OCC=C3CN4CC[C@]56c7ccccc7N1[C@H]5[C@H]2[C@H]3C[C@H]46,Potency,C33A,inactive
same,Potency,CAOV3,inactive
same,Potency,CASKI,inactive
same,Potency,Es-2,inactive
same,Potency,HeLa,inactive
same,Potency,Hek293T,inactive
same,Potency,JEG-3,inactive
same,Potency,OV90,inactive
same,Potency,PA-1,inactive
same,Potency,SKOV3,inactive
CCN1C[C@]2(COC(=O)c3ccccc3N3C(=O)C[C@H](C)C3=O)CC[C@H](OC)[C@@]34[C@@H]5C[C@H]6[C@H](OC)[C@@H]5[C@](O)(C[C@@H]6OC)[C@](O)([C@@H](OC)[C@H]23)[C@@H]14,Potency,C33A,inactive
same,Potency,CAOV3,inactive
same,Potency,CASKI,inactive
same,Potency,Es-2,inactive
same,Potency,HeLa,inactive
same,Potency,Hek293T,inactive
same,Potency,JEG-3,inactive
same,Potency,OV90,inactive
same,Potency,PA-1,inactive
same,Potency,SKOV3,inactive
CC(N)Cc1c[nH]c2ccccc12 (centres undefined),Potency,C33A,inactive
same,Potency,CAOV3,inactive
same,Potency,CASKI,inactive
same,Potency,Es-2,inactive
same,Potency,HeLa,inactive
same,Potency,Hek293T,inactive
same,Potency,JEG-3,inactive
same,Potency,OV90,inactive
same,Potency,PA-1,inactive
CC1=C2C(=O)C3[C@@H](CC=C4C[C@@H](O)CC[C@@]43C)[C@@H]2CC[C@]12O[C@@H]1C[C@H](C)CN[C@H]1[C@H]2C (some centres undefined),Potency,C33A,inactive
same,Potency,CAOV3,inactive
same,Potency,CASKI,inactive
same,Potency,Es-2,inactive
same,Potency,HeLa,inactive
same,Potency,Hek293T,inactive
same,Potency,JEG-3,inactive
same,Potency,OV90,inactive
same,Potency,PA-1,inactive
same,Potency,SKOV3,inactive
COC1CC(OC2CCC3(C)C(=CCC4C3CCC3(C)C(C(C)OC5OC(COC6OC(CO)C(O)C(O)C6O)C(O)C(O)C5O)CCC43O)C2)OC(C)C1OC1OC(C)C(O)C(OC)C1O (centres undefined),"activity change, negative = cytotoxicity",C33A,6.28% [at 11.6 µM]
same,"activity change, negative = cytotoxicity",CAOV3,3.88% [at 11.6 µM]
same,"activity change, negative = cytotoxicity",CASKI,4.6% [at 11.6 µM]
same,"activity change, negative = cytotoxicity",Es-2,-3.02% [at 11.6 µM]
same,"activity change, negative = cytotoxicity",HeLa,-1.19% [at 11.6 µM]
same,"activity change, negative = cytotoxicity",Hek293T,5.95% [at 11.6 µM]
same,"activity change, negative = cytotoxicity",JEG-3,-7.91% [at 11.6 µM]
same,"activity change, negative = cytotoxicity",OV90,0.938% [at 11.6 µM]
same,"activity change, negative = cytotoxicity",PA-1,2.38% [at 11.6 µM]
same,"activity change, negative = cytotoxicity",SKOV3,25.2% [at 11.6 µM]
Cc1c(Cl)cccc1S(=O)(=O)Nc1nc(CC(=O)N2CCN(C)CC2)cs1,Potency,C33A,inactive
same,Potency,CAOV3,inactive
same,Potency,CASKI,inactive
same,Potency,Es-2,inactive
same,Potency,HeLa,inactive
same,Potency,Hek293T,inactive
same,Potency,JEG-3,inactive
same,Potency,OV90,inactive
same,Potency,PA-1,inactive
CO[C@H]1[C@H](O)[C@H](O[C@H]2CC[C@]3(C)C4CC[C@]5(C)[C@H](C6=CC(=O)OC6)CC[C@]5(O)C4CC[C@@H]3C2)O[C@@H](C)[C@@H]1O (some centres undefined),Potency,C33A,89.1 nM (active)
same,Potency,CAOV3,126 nM (active)
same,Potency,CASKI,224 nM (active)
same,Potency,Es-2,79.4 nM (active)
same,Potency,HeLa,89.1 nM (active)
same,Potency,Hek293T,89.1 nM (active)
same,Potency,JEG-3,178 nM (active)
same,Potency,OV90,282 nM (active)
same,Potency,PA-1,89.1 nM (active)
CCCCCCn1c(=O)c(C(=O)Nc2ccc(C(=O)OCCC)cc2)c(O)c2ccccc21,"activity change, negative = cytotoxicity",C33A,-0.0211% [at 11.6 µM]
same,"activity change, negative = cytotoxicity",CAOV3,20.9% [at 11.6 µM]
same,"activity change, negative = cytotoxicity",CASKI,4.2% [at 11.6 µM]
same,"activity change, negative = cytotoxicity",Es-2,9.25% [at 11.6 µM]
same,"activity change, negative = cytotoxicity",HeLa,18.5% [at 11.6 µM]
same,"activity change, negative = cytotoxicity",Hek293T,10.5% [at 11.6 µM]
same,"activity change, negative = cytotoxicity",JEG-3,-0.73% [at 11.6 µM]
same,"activity change, negative = cytotoxicity",OV90,9.17% [at 11.6 µM]
same,"activity change, negative = cytotoxicity",PA-1,1.75% [at 11.6 µM]
same,"activity change, negative = cytotoxicity",SKOV3,-0.233% [at 11.6 µM]
CN(C(=O)Cc1ccccc1)C(CN1CCCC1)c1ccccc1 (centres undefined),Potency,C33A,inactive
same,Potency,CAOV3,inactive
same,Potency,CASKI,inactive
same,Potency,Es-2,inactive
same,Potency,HeLa,inactive
same,Potency,Hek293T,inactive
same,Potency,JEG-3,inactive
same,Potency,OV90,inactive
same,Potency,PA-1,inactive
same,Potency,SKOV3,inactive
Cc1cccc(NC(=O)N[C@@H]2N=C(c3ccccc3)c3ccccc3N(C)C2=O)c1,Potency,C33A,inactive
same,Potency,CAOV3,inactive
same,Potency,CASKI,inactive
same,Potency,Es-2,inactive
same,Potency,HeLa,inactive
same,Potency,Hek293T,inactive
same,Potency,JEG-3,inactive
same,Potency,OV90,inactive
same,Potency,PA-1,inactive
Cc1cc(C(=O)CN2CCCC2)c(C)n1-c1ccc(F)cc1,Potency,C33A,inactive
same,Potency,CAOV3,inactive
same,Potency,CASKI,inactive
same,Potency,Es-2,inactive
same,Potency,HeLa,inactive
same,Potency,Hek293T,inactive
same,Potency,JEG-3,inactive
same,Potency,OV90,inactive
same,Potency,PA-1,inactive
CC(=O)OC1CC(O)C2(C)C(CC(OC(C)=O)C3(C)C2CCC2(C)C(c4ccoc4)C(=O)C4OC423)C1(C)C (centres undefined),Potency,C33A,inactive
same,Potency,CAOV3,inactive
same,Potency,CASKI,inactive
same,Potency,Es-2,inactive
same,Potency,HeLa,inactive
same,Potency,Hek293T,inactive
same,Potency,JEG-3,inactive
same,Potency,OV90,inactive
same,Potency,PA-1,inactive
same,Potency,SKOV3,inactive
CCC1NC(=O)C2C(Cl)C(Cl)CN2C(=O)C(C(C)O)NC(=O)CC(c2ccccc2)NC(=O)C(CO)NC1=O (centres undefined),Potency,C33A,inactive
same,Potency,CAOV3,inactive
same,Potency,CASKI,inactive
same,Potency,Es-2,inactive
same,Potency,HeLa,inactive
same,Potency,Hek293T,inactive
same,Potency,JEG-3,inactive
same,Potency,OV90,inactive
same,Potency,PA-1,inactive
CCC(C)(C#N)O[C@@H]1O[C@H](CO)[C@@H](O)[C@H](O)[C@H]1O (some centres undefined),Potency,C33A,inactive
same,Potency,CAOV3,inactive
same,Potency,CASKI,inactive
same,Potency,Es-2,inactive
same,Potency,HeLa,inactive
same,Potency,Hek293T,inactive
same,Potency,JEG-3,inactive
same,Potency,OV90,inactive
same,Potency,PA-1,inactive
same,Potency,SKOV3,inactive
